Data as given in the supplement of paper PMC10037445.
In all, about 2,900 compounds were measured (“NF-kB SEAP reporter activity, fold change vs agonist alone”: median about 0.99, highest 2% from about 2.6 on). Only a selection was taken, and the highest values are over-represented in it overall.

Assays:
RAW-Dual [1] = test: NF-kB SEAP reporter activity, fold change vs agonist alone; higher = enhanced NF-kB activity; conditions: library stock concentration (final ~1000-fold dilution): 10 mM, cytotoxicity flag (confluency mask): not cytotoxic
Procedure, shortened: (§1)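 After 50 nL of library stock was delivered by pin tool to RAW-Dual macrophages (50,000 cells/well, DMEM, 384-well plates), a PRR agonist was added 1 h later and the plates were kept at 37 °C, 5% CO2. Twenty hours later, IRF was read from supernatant by QuantiLuc luminescence and NF-κB by QuantiBlue absorbance at 620 nm. Reporter activity is stated as fold change over agonist-alone wells. Wells with IncuCyte confluency under 70% of agonist controls in both mask sets were counted as cytotoxic.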

RAW-Dual [2] = test: NF-kB SEAP reporter activity, fold change vs agonist alone; cytotoxicity flag (confluency mask): not cytotoxic; higher = enhanced NF-kB activity
Procedure, shortened: as §1

RAW-Dual [3] = test: NF-kB SEAP reporter activity, fold change vs agonist alone; cytotoxicity flag (confluency mask): cytotoxic (confluency <70% of control); higher = enhanced NF-kB activity
Procedure, shortened: as §1

[4] = agonist: ODN 1826 (TLR9) 0.5 ug/mL
[5] = agonist: Pam2CSK4 (TLR2/6) 0.1 ug/mL
[6] = agonist: Pam3CSK4 (TLR2/1) 0.1 ug/mL

Structure (SMILES): COC(=O)NC(C(=O)N1CCCC1c1ncc(-c2ccc(-c3ccc(-c4cnc(C5CCCN5C(=O)C(NC(=O)OC)C(C)C)[nH]4)cc3)cc2)[nH]1)C(C)C (centres undefined)
- NF-kB SEAP reporter activity (RAW-Dual [1]; agonist: Imiquimod (TLR7) […]): 1.24
- NF-kB SEAP reporter activity (RAW-Dual [1]; agonist: MPLA (TLR4) […]): 1.31

Structure (SMILES): COC(=O)NC(C(=O)N1CCCC1c1ncc(-c2ccc(-c3ccc(-c4cnc(C5CCCN5C(=O)C(NC(=O)OC)C(C)C)[nH]4)cc3)cc2)[nH]1)C(C)C (centres undefined) (library stock concentration (final ~1000-fold dilution): 10 mM)
- NF-kB SEAP reporter activity (RAW-Dual [2]; agonist: LPS (TLR4) 0.1 ug/mL): 1.88
- NF-kB SEAP reporter activity (RAW-Dual [2]; [4]): 0.935
- NF-kB SEAP reporter activity (RAW-Dual [2]; [5]): 0.867
- NF-kB SEAP reporter activity (RAW-Dual [2]; [6]): 0.8

Structure (SMILES): Cc1n[nH]c2ncc(C(=O)N3CCCC3c3ccc(Cl)cc3)cc12 (centres undefined) (library stock concentration (final ~1000-fold dilution): 10 mM)
- NF-kB SEAP reporter activity (RAW-Dual [2]; agonist: LPS (TLR4) 0.1 ug/mL): 2.51
- NF-kB SEAP reporter activity (RAW-Dual [2]; [4]): 2.07
- NF-kB SEAP reporter activity (RAW-Dual [2]; [5]): 1.61
- NF-kB SEAP reporter activity (RAW-Dual [2]; [6]): 2.59

Structure (SMILES): Cc1n[nH]c2ncc(C(=O)N3CCCC3c3ccc(Cl)cc3)cc12 (centres undefined)
- NF-kB SEAP reporter activity (RAW-Dual [1]; agonist: Imiquimod (TLR7) […]): 1.44
- NF-kB SEAP reporter activity (RAW-Dual [1]; agonist: MPLA (TLR4) […]): 1.77

Structure (SMILES): Cn1ncc(Cl)c1-c1cc(C(=O)NC(CN)Cc2cccc(F)c2)sc1Cl (centres undefined) (library stock concentration (final ~1000-fold dilution): 10 mM)
- NF-kB SEAP reporter activity (RAW-Dual [2]; agonist: LPS (TLR4) 0.1 ug/mL): 1.53
- NF-kB SEAP reporter activity (RAW-Dual [2]; [4]): 1.27
- NF-kB SEAP reporter activity (RAW-Dual [2]; [5]): 1
- NF-kB SEAP reporter activity (RAW-Dual [2]; [6]): 1.15

Structure (SMILES): Cn1ncc(Cl)c1-c1cc(C(=O)NC(CN)Cc2cccc(F)c2)sc1Cl (centres undefined)
- NF-kB SEAP reporter activity (RAW-Dual [1]; agonist: Imiquimod (TLR7) […]): 1.39
- NF-kB SEAP reporter activity (RAW-Dual [1]; agonist: MPLA (TLR4) […]): 1.77

Structure (SMILES): CCCC(NC(=O)C1C2CCCC2CN1C(=O)C(NC(=O)C(NC(=O)c1cnccn1)C1CCCCC1)C(C)(C)C)C(=O)C(=O)NC1CC1 (centres undefined)
- NF-kB SEAP reporter activity (RAW-Dual [1]; agonist: Imiquimod (TLR7) […]): 0.65
- NF-kB SEAP reporter activity (RAW-Dual [1]; agonist: MPLA (TLR4) […]): 1.02

Structure (SMILES): CCCC(NC(=O)C1C2CCCC2CN1C(=O)C(NC(=O)C(NC(=O)c1cnccn1)C1CCCCC1)C(C)(C)C)C(=O)C(=O)NC1CC1 (centres undefined) (library stock concentration (final ~1000-fold dilution): 10 mM)
- NF-kB SEAP reporter activity (RAW-Dual [2]; agonist: LPS (TLR4) 0.1 ug/mL): 1.3
- NF-kB SEAP reporter activity (RAW-Dual [2]; [4]): 0.887
- NF-kB SEAP reporter activity (RAW-Dual [2]; [5]): 0.68
- NF-kB SEAP reporter activity (RAW-Dual [2]; [6]): 0.601

Structure (SMILES): Nc1nc(F)nc2c1ncn2C1OC(CO)C(O)C1O (centres undefined) (library stock concentration (final ~1000-fold dilution): 10 mM)
- NF-kB SEAP reporter activity (RAW-Dual [2]; agonist: LPS (TLR4) 0.1 ug/mL): 1.1
- NF-kB SEAP reporter activity (RAW-Dual [2]; [4]): 1.03
- NF-kB SEAP reporter activity (RAW-Dual [2]; [5]): 1.06
- NF-kB SEAP reporter activity (RAW-Dual [2]; [6]): 1.22

Structure (SMILES): Nc1nc(F)nc2c1ncn2C1OC(CO)C(O)C1O (centres undefined)
- NF-kB SEAP reporter activity (RAW-Dual [1]; agonist: Imiquimod (TLR7) […]): 0.92
- NF-kB SEAP reporter activity (RAW-Dual [1]; agonist: MPLA (TLR4) […]): 0.844

Structure (SMILES): CC(C)CC(NC(=O)C(CCc1ccccc1)NC(=O)CN1CCOCC1)C(=O)NC(Cc1ccccc1)C(=O)NC(CC(C)C)C(=O)C1(C)CO1 (centres undefined) (library stock concentration (final ~1000-fold dilution): 10 mM)
- NF-kB SEAP reporter activity (RAW-Dual [2]; agonist: LPS (TLR4) 0.1 ug/mL): 0.318
- NF-kB SEAP reporter activity (RAW-Dual [2]; [4]): 1.18
- NF-kB SEAP reporter activity (RAW-Dual [2]; [5]): 0.683
- NF-kB SEAP reporter activity (RAW-Dual [2]; [6]): 0.456

Structure (SMILES): CC(C)CC(NC(=O)C(CCc1ccccc1)NC(=O)CN1CCOCC1)C(=O)NC(Cc1ccccc1)C(=O)NC(CC(C)C)C(=O)C1(C)CO1 (centres undefined)
- NF-kB SEAP reporter activity (RAW-Dual [1]; agonist: Imiquimod (TLR7) […]): 2.33
- NF-kB SEAP reporter activity (RAW-Dual [1]; agonist: MPLA (TLR4) […]): 0.832

Structure (SMILES): CCc1c(N(CC)C2CCOCC2)cc2oc(C3CCN(C(C)C)CC3)cc2c1C(=O)NCc1c(C)cc(C)[nH]c1=O
- NF-kB SEAP reporter activity (RAW-Dual [1]; agonist: Imiquimod (TLR7) […]): 1.34
- NF-kB SEAP reporter activity (RAW-Dual [1]; agonist: MPLA (TLR4) […]): 1.04

Structure (SMILES): CCc1c(N(CC)C2CCOCC2)cc2oc(C3CCN(C(C)C)CC3)cc2c1C(=O)NCc1c(C)cc(C)[nH]c1=O (library stock concentration (final ~1000-fold dilution): 10 mM)
- NF-kB SEAP reporter activity (RAW-Dual [2]; agonist: LPS (TLR4) 0.1 ug/mL): 1.13
- NF-kB SEAP reporter activity (RAW-Dual [2]; [4]): 0.983
- NF-kB SEAP reporter activity (RAW-Dual [2]; [5]): 1.04
- NF-kB SEAP reporter activity (RAW-Dual [2]; [6]): 0.941

Structure (SMILES): COCC(NC(=O)c1cnc(C)s1)C(=O)NC(COC)C(=O)NC(Cc1ccccc1)C(=O)C1(C)CO1 (centres undefined)
- NF-kB SEAP reporter activity (RAW-Dual [1]; agonist: Imiquimod (TLR7) […]): 2.34
- NF-kB SEAP reporter activity (RAW-Dual [1]; agonist: MPLA (TLR4) […]): 1.21

Structure (SMILES): COCC(NC(=O)c1cnc(C)s1)C(=O)NC(COC)C(=O)NC(Cc1ccccc1)C(=O)C1(C)CO1 (centres undefined) (library stock concentration (final ~1000-fold dilution): 10 mM)
- NF-kB SEAP reporter activity (RAW-Dual [2]; agonist: LPS (TLR4) 0.1 ug/mL): 0.377
- NF-kB SEAP reporter activity (RAW-Dual [2]; [4]): 1.25
- NF-kB SEAP reporter activity (RAW-Dual [2]; [5]): 0.279
- NF-kB SEAP reporter activity (RAW-Dual [2]; [6]): 0.692

Structure (SMILES): Cc1nc(N)sc1-c1ccnc(Nc2ccc(N3CCOCC3)cc2)n1
- NF-kB SEAP reporter activity (RAW-Dual [1]; agonist: Imiquimod (TLR7) […]): 0.996
- NF-kB SEAP reporter activity (RAW-Dual [1]; agonist: MPLA (TLR4) […]): 1.39

Structure (SMILES): CC(C)(O)CNc1nc(Nc2ccnc(C(F)(F)F)c2)nc(-c2cccc(C(F)(F)F)n2)n1 (library stock concentration (final ~1000-fold dilution): 10 mM)
- NF-kB SEAP reporter activity (RAW-Dual [2]; agonist: LPS (TLR4) 0.1 ug/mL): 1.51
- NF-kB SEAP reporter activity (RAW-Dual [2]; [4]): 1.61
- NF-kB SEAP reporter activity (RAW-Dual [2]; [5]): 1.09
- NF-kB SEAP reporter activity (RAW-Dual [2]; [6]): 1.59

Structure (SMILES): Nc1ncc(-c2ccnc(Nc3ccncc3)n2)c(CC2CC2)n1 (library stock concentration (final ~1000-fold dilution): 10 mM)
- NF-kB SEAP reporter activity (RAW-Dual [3]; agonist: LPS (TLR4) 0.1 ug/mL): 4.89
- NF-kB SEAP reporter activity (RAW-Dual [3]; [4]): 0.424
- NF-kB SEAP reporter activity (RAW-Dual [3]; [5]): 0.975
- NF-kB SEAP reporter activity (RAW-Dual [3]; [6]): 1.51

Structure (SMILES): CC(C)(O)CNc1nc(Nc2ccnc(C(F)(F)F)c2)nc(-c2cccc(C(F)(F)F)n2)n1
- NF-kB SEAP reporter activity (RAW-Dual [1]; agonist: Imiquimod (TLR7) […]): 1.19
- NF-kB SEAP reporter activity (RAW-Dual [1]; agonist: MPLA (TLR4) […]): 1.28

Structure (SMILES): Cc1nc(N)sc1-c1ccnc(Nc2ccc(N3CCOCC3)cc2)n1 (library stock concentration (final ~1000-fold dilution): 10 mM)
- NF-kB SEAP reporter activity (RAW-Dual [2]; agonist: LPS (TLR4) 0.1 ug/mL): 0.713
- NF-kB SEAP reporter activity (RAW-Dual [2]; [4]): 0.256
- NF-kB SEAP reporter activity (RAW-Dual [2]; [5]): 0.401
- NF-kB SEAP reporter activity (RAW-Dual [2]; [6]): 0.522

Structure (SMILES): CC(C)(O)CNc1ncc(-c2ccnc(Nc3ccncc3)n2)c(CC2CC2)n1 (library stock concentration (final ~1000-fold dilution): 10 mM)
- NF-kB SEAP reporter activity (RAW-Dual [2]; agonist: LPS (TLR4) 0.1 ug/mL): 4.13
- NF-kB SEAP reporter activity (RAW-Dual [2]; [4]): 0.366
- NF-kB SEAP reporter activity (RAW-Dual [2]; [5]): 0.814
- NF-kB SEAP reporter activity (RAW-Dual [2]; [6]): 1.66

Structure (SMILES): COc1cc(N2CCN(C)CC2)ccc1Nc1nccc(-c2cn(C)c3cnccc23)n1
- NF-kB SEAP reporter activity (RAW-Dual [1]; agonist: Imiquimod (TLR7) […]): 0.285
- NF-kB SEAP reporter activity (RAW-Dual [1]; agonist: MPLA (TLR4) […]): 1.58

Structure (SMILES): COc1cc(N2CCN(C)CC2)ccc1Nc1nccc(-c2cn(C)c3cnccc23)n1 (library stock concentration (final ~1000-fold dilution): 10 mM)
- NF-kB SEAP reporter activity (RAW-Dual [2]; agonist: LPS (TLR4) 0.1 ug/mL): 1.02
- NF-kB SEAP reporter activity (RAW-Dual [2]; [4]): 0.192
- NF-kB SEAP reporter activity (RAW-Dual [2]; [5]): 1.14
- NF-kB SEAP reporter activity (RAW-Dual [2]; [6]): 1.44
